Reference: PubChem BioAssay AID588742 (Southern Research Specialized Biocontainment Screening …, 2011)
Out of some 1,800 compounds screened, about 410 (23%) were called active. No rule for the calls is given here. Not all results are given here. Measured potencies and affinities stand elsewhere.

Assay: Vero cell cytotoxicity, cytotoxicity control for flavivirus capping enzyme inhibitors (AID 588742)
Details: Vero cells viability, cytotoxicity counter-screen; series mostly up to 40 µM

SMILES | outcome
CS(=O)(=O)c1ncc(Cl)c(C(=O)Nc2ccc(N3CCOCC3)cc2)n1 | inactive
CCC(CO)Oc1cc(NCc2cccc(C)c2)c2ncn(C(C)C)c2c1 (stereo not drawn) | inactive
CC1(C)CC(=O)C2=C(C1)c1c(ccc3ccccc13)NC2c1cc([N+](=O)[O-])cc([N+](=O)[O-])c1O (stereo not drawn) | inactive
N=C1/C(=C\c2ccc(OC(=O)c3ccccc3Cl)cc2)C(=O)N=C2SC(N3CCOCC3)=NN12 | inactive
Nc1nc(C2C(=O)CCCC2=O)cs1 | inactive
O=C(Nc1c(F)c(F)c(F)c(F)c1F)NC1CCCCC1 | inactive
O=C(O)c1ccccc1N=Nc1c(O)[nH]c2ccc([N+](=O)[O-])cc12 | inactive
CC(C)c1ccc(N2C(=O)C(Cl)=C(N3CCOCC3)C2=O)cc1 | inactive
Cc1c(Cl)cccc1NC(CC(=O)c1ccccc1)C(=O)O (stereo not drawn) | inactive
O=C(CC(Nc1ccc(Cl)cc1Cl)C(=O)O)c1ccccc1 (stereo not drawn) | inactive
O=C(NNc1ccc(O)cc1)c1ccc(Br)cc1 | inactive
Cc1cccc(NC(=O)CSc2nnc(-c3ccco3)c(-c3ccco3)n2)c1C | inactive
Cc1ccc(O)c(NC2=C(Cl)C(=O)N(Cc3ccccc3)C2=O)c1 | inactive
O=C1/C(=C2\C(=O)N(Cc3ccc(F)cc3)c3ccccc32)SC(=S)N1CCS(=O)(=O)O | inactive
Cc1ccc(S(=O)(=O)N2[C@@H](c3cccc(Cl)c3)C(C(=O)O)=CC[C@H]2c2ccc(C(C)C)cc2)cc1 | inactive
O=C(CSc1nc(O)c(Cc2ccccc2)c(=O)[nH]1)Nc1nnc(SCc2ccccc2)s1 | inactive
Oc1cc(CNC2CCCCC2)c(O)cc1CNC1CCCCC1 | inactive
CC(C)C[C@H](N)c1nnc(SCC(=O)Nc2ccc(Br)cc2)o1 | inactive
Cc1ccc(S(=O)(=O)Cc2ccc(C(=O)N3CCC(C(N)=O)CC3)o2)cc1 | inactive
CC(C)c1cc2c(c(O)c1O)[C@@]13CCCC(C)(C)C1CC2OC3=O (stereo partly drawn) | inactive
Cc1ccc(-c2csc(NS(=O)(=O)c3cccc(F)c3)n2)o1 | inactive
CCc1c(C)sc(NC(=O)OC)c1C(=O)N1CCCCC1 | inactive
O=C(O)c1ccccc1C(=O)c1ccc(Sc2ccc(Cl)cc2)c([N+](=O)[O-])c1 | inactive
Cc1sc(NC(=O)c2ccco2)c(C(c2ccncc2)N2CCOCC2)c1C (stereo not drawn) | inactive
CC1(C)CC(=O)C(C(c2ccco2)C2C(=O)CC(C)(C)CC2=O)C(=O)C1 | inactive
Cc1noc(NS(=O)(=O)c2ccc(NC(=O)c3ccccc3NS(=O)(=O)c3ccc(F)cc3)cc2)c1C | inactive
C/C(=N/Nc1ccc(C(=O)O)cc1)c1ccc(O)c(O)c1O | inactive
CCS(=O)(=O)c1nc(S(=O)(=O)c2ccc(C)cc2)c(N2CCOCC2)s1 | inactive
